hcDAF12 agonist: H. contortus DAF-12 nuclear receptor activators, primary screen, cell-based, luminescence, HEK293, lit1-tk-luc reporter | HEK293 hcDAF-12 lit1-tk-luc reporter; 0% DMSO, 100% Δ7-dafachronic acid | activation, % at 6.8 µM | actives 1.4% (n = 370,000) | AID 652067, 2013;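 active = activation above the mean of all tested compounds plus 3 SD, cut at about 5.5% in these data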;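 also: 100% = response to 3 µM Δ7-dafachronic acid high control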
DAX1 inh-1: DAX1 (NR0B1) inhibitors on StAR promoter, primary screen, cell-based, luminescence, SF-1 (NR5A1), full-length DAX-1 | AID 652010, 2013 | HEK293T StAR-luciferase reporter, SF-1/DAX-1 repression relief | actives 1.1% (n = 370,000) | inhibition, % at 6.8 µM;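 active = inhibition above the mean over all tested compounds plus 3 SD, cut at about 3.6% in these data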;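 also: 0% = DAX-1 cells with DMSO and 100% = cells lacking DAX-1 with DMSO; higher inhibition means more luminescence from relief of DAX-1 repression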
ssDAF12 agonist: S. stercoralis DAF-12 nuclear receptor activators, primary screen, cell-based, luminescence, HEK293, GRIP1 co-expression, lit1-tk-luc; HEK293 ssDAF-12/GRIP1 lit1-tk-luc reporter; % of 3 µM dafachronic acid response; activation, % at 6.8 µM; actives 1% (n = 370,000);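 active = activation above the mean over all tested compounds plus 3 SD, cut at about 0.9% in these data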;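 also: 0% = DMSO-only wells and 100% = 3 µM delta7-dafachronic acid wells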
SMARCA2 act: SMARCA2 (BRM) function activators, primary screen, cell-based, luminescence, high throughput. MG213 cells, MMTV-luciferase reporter, dexamethasone, overnight. activation, % at 9.1 µM. actives 1% (n = 370,000). AID 652017, 2013; in the data active = activation above about 7.8%;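 also: 0% = vehicle wells and 100% = reference activator wells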
DAX1 inh-2: DAX1 (NR0B1) inhibitors, primary screen, cell-based, HEK293, Gal4-DAX1, luciferase luminescence | HEK293 Gal4-DAX1 luciferase reporter | actives 0.99% (n = 340,000) | inhibition, % at 6.75 µM | Nuclear receptor subfamily 0 group B member 1 (Homo sapiens), P51843;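 active = inhibition above the mean over all tested compounds plus 3 SD, cut at about 4.2% in these data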;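 also: 0% = DAX1-transfected cells with DMSO and 100% = empty-vector control cells with DMSO; inhibition shows as a rise in luminescence from relieved DAX1 repression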
Target sequence (P51843 207-470 limits assumed): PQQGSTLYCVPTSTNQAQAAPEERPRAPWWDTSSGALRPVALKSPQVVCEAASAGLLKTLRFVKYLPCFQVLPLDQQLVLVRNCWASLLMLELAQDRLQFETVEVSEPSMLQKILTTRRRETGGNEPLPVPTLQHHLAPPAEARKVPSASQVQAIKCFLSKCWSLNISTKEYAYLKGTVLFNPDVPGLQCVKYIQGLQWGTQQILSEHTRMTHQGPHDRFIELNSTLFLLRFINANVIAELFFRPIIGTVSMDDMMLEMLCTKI
hgDAF12 agonist: H. glycines DAF-12 receptor agonists, primary screen, cell-based, luminescence, HEK293, GAL4 fusion, UAS-luciferase | activation, % at 6.8 µM | actives 1.8% (n = 370,000) | Nuclear hormone receptor DAF-12 (Heterodera glycines), GAL4 fusion | HEK293 GAL4-hgDAF12 UAS-luciferase reporter, agonist luminescence; normalized to butyrate control | AID 687014, 2013;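 active = activation above a cutoff set at the mean of all screened compounds plus 3 SD, cut at about 10% in these data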;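 also: 0% = DMSO wells and 100% = sodium butyrate wells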
hgDAF12 conf: H. glycines DAF-12 receptor agonists, confirmation, cell-based, luminescence, HEK293, GAL4-LBD fusion | HEK293 GAL4-hgDAF12 luciferase reporter, agonist mode; percent of butyrate response | activation, % at 6.8 µM | shares compounds with hgDAF12 agonist | actives 80% (n = 3,300);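 active = mean activation over triplicate wells above the hit cutoff derived from the earlier primary screen, cut at about 11% in these data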;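 also: 0% = DMSO low control and 100% = 2 mM sodium butyrate high control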
LXRb DAF12 ctr: LXR agonists, Gal4 luciferase reporter, confirmation, counter-screen for hgDAF-12 agonist project, cell-based, luminescence, HEK293, H. glycines campaign; shares compounds with hgDAF12 agonist; 24 h; activation, % at 6.8 µM; 3,300 tested, under 10 active; AID 743051, 2013;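 active = mean activation of the triplicate above a set limit carried over from the primary screen, none filed active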
Target sequence (P55055 whole entry, looked up, the tested form may be a part): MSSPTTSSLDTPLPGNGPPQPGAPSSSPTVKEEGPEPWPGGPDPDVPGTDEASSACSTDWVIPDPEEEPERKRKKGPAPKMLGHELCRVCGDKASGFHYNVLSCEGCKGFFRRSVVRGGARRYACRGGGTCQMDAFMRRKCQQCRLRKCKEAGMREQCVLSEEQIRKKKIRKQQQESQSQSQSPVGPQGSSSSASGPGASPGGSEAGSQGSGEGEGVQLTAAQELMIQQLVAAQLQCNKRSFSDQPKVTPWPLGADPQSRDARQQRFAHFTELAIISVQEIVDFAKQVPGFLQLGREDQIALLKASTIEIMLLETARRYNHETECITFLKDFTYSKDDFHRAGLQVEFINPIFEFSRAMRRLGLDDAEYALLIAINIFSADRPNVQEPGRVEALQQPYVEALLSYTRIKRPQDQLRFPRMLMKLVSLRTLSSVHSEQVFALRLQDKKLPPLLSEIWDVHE
The depositor's hits bear a star; . = not tested or not shown. The list is not random: actives were taken first. Their share in the collection is about 4.8%.

SMILES | hcDAF12 agonist | DAX1 inh-1 | ssDAF12 agonist | SMARCA2 act | DAX1 inh-2 | hgDAF12 agonist | hgDAF12 conf | LXRb DAF12 ctr
C[C@H](CO)N1C[C@H](C)[C@H](CN(C)Cc2ccc(C(=O)O)cc2)OCc2ccccc2-c2c(n(C)c3ccccc23)C1=O | -1.3 | 0.3 | -1.2 | -1.3 | -0.2 | 2.5 | . | .
COc1ccc2c(c1OC)C(=O)N(c1cccc(C)c1)C2 | 5.6 | 3.6* | 1.3* | 7.2 | 1.5 | 13.3* | 16.2* | 0.7
CC(=O)/C(=C/N(C)C)Sc1ccc(C)cc1 | 2.0 | 0.0 | -1.2 | -0.1 | 0.1 | -0.8 | . | .
CC(C)c1ccc(OCc2cccc(C(=O)N/N=C/c3cccnc3)c2)cc1 | 3.6 | 3.9* | 0.8 | 4.6 | -5.7 | 21.1* | 18.3* | 0.9
O=C(CCn1c(=S)oc2ccccc21)Nc1ccccc1F | 0.9 | -0.3 | -0.9 | -2.2 | 0.3 | 0.1 | . | .
O=C(NCC1CCCO1)c1sc2ccccc2c1Cl (stereo not given) | 2.6 | 3.2 | -1.2 | 3.6 | 2.5 | 13.8* | 10.4 | 0.5
CSc1nc2ccc(NC(=O)C3=NN(c4ccccc4)C(=O)CC3)cc2s1 | 1.2 | -1.4 | -0.7 | -0.7 | -0.5 | -3.4 | . | .
Cc1cccc(OCCCCn2c(CO)nc3ccccc32)c1 | -3.1 | -0.2 | -1.4 | -2.3 | -2.5 | -2.6 | . | .
COc1ccccc1C(=O)N/C(=N/c1nc(C)cc(C)n1)Nc1ccccc1 | 4.9 | 1.0 | 0.3 | 2.4 | -0.5 | 13.6* | -1.6 | 0.0
O=C(Nc1ccc(-c2nc3cccnc3s2)cc1)c1ccc(Cl)nc1 | 0.2 | 1.4 | -0.8 | 0.4 | 1.3 | 3.8 | . | .
CN(C)Cc1c(-c2ccc(Cl)cc2)nc2ccccn12 | 2.7 | 2.3 | -0.8 | 5.0 | 5.4* | 18.2* | 9.9 | 0.7
O=C(NCc1ccco1)c1cc(-c2ccc(F)cc2)on1 | 1.8 | 1.7 | -0.9 | 4.0 | 2.3 | 16.6* | 14.9* | 0.3
C/C(CC(=O)Nc1cccc(Cl)c1Cl)=N\NC(=O)c1ccccc1N | 4.9 | 2.4 | 0.4 | 4.5 | 4.2* | 13.5* | 3.0 | 0.2
Cc1nc2ccccc2c(=O)n1/N=C/c1ccc(N(C)C)cc1 | -1.0 | 0.2 | -0.7 | 5.7 | 3.6 | 0.4 | . | .
CCc1ccc(NC(=O)N2CCC(c3ccccc3)C2)cc1 (stereo not given) | 2.5 | 3.7* | 0.1 | 2.9 | 3.7 | 18.2* | 13.8* | 0.7
Cn1nc(C(C)(C)C)cc1C(=O)N1CCCC(C)(C(=O)NS(=O)(=O)C2CC2)C1 (stereo not given) | -1.2 | 0.2 | -0.9 | -2.1 | . | 1.0 | . | .
CCOC(=O)N/N=C\c1ccccc1OC/C=C/c1ccccc1 | 0.9 | -1.9 | -0.5 | 2.3 | 0.1 | 14.3* | 8.4 | 0.2
CN1C(C(=O)NCc2cccc(Br)c2)CC2Cn3c(nc4ccccc43)C21 (stereo not given) | -0.8 | -0.2 | 0.7 | 3.4 | 0.9 | -1.7 | . | .
CCCNC(=O)c1cc(-c2ccco2)on1 | 4.1 | 0.0 | -0.8 | 0.2 | 1.9 | 47.4* | 36.9* | 0.3
CC1(C(=O)Nc2cnc3ccccc3c2)CCN1Cc1cc2ccccc2o1 (stereo not given) | -1.1 | -0.6 | -1.2 | -2.1 | . | -2.7 | . | .
CCOc1ccc(NC(=O)C2CCCN(C)C2)cc1 (stereo not given) | -0.6 | 0.1 | -1.1 | -0.7 | -1.1 | -0.7 | . | .
O=C(CSc1nnc(-c2ccccc2F)o1)N1CCCC1 | 2.3 | 0.5 | -0.6 | 0.4 | 1.6 | 2.9 | . | .
COc1ccc(NC(=O)C2CC(=O)OC2c2ccccc2)cc1 (stereo not given) | -1.6 | -0.2 | -0.8 | -2.9 | -0.3 | -0.4 | . | .
COc1cccc2cc(-c3nc4ccccc4[nH]3)c(=O)oc12 | 5.2 | 2.1 | 1.1* | 2.1 | 1.8 | 15.1* | 17.4* | 0.9
COC(=O)c1ccn(Cc2ccccc2Cl)n1 | 0.8 | 3.2 | -1.1 | 5.2 | 1.3 | 13.8* | 8.8 | 0.3
SMILES | hcDAF12 agonist | DAX1 inh-1 | ssDAF12 agonist | SMARCA2 act | DAX1 inh-2 | hgDAF12 agonist | hgDAF12 conf | LXRb DAF12 ctr
O=C(Nc1ccccc1)c1cc(C2CCCN(C(=O)c3cccs3)C2)on1 (stereo not given) | 3.5 | 3.3 | -1.1 | 4.2 | . | 14.2* | 13.0* | 0.4
O=C1C2C3C=CC(C4CC34)C2C(=O)N1/N=C/c1ccc(-c2ccc([N+](=O)[O-])cc2)o1 (stereo not given) | 0.1 | 0.0 | -0.9 | 0.6 | -0.6 | 4.0 | . | .
Cc1ccnc(N=Cc2nc(-c3ccccc3Br)oc2O)c1 | -0.2 | 2.5 | 0.6 | 4.2 | 0.0 | 15.3* | 6.1 | 0.3
O=C1NC(c2ccc3ccccc3c2)Nc2ccccc21 (stereo not given) | 3.4 | 1.9 | 0.1 | 2.4 | 3.1 | 14.4* | 12.9* | 0.5
NC(=O)c1ccc(-c2noc(-c3ccccc3F)n2)cc1 | 5.6* | 1.9 | 0.3 | 6.1 | -2.5 | 15.1* | 13.3* | 0.9
CCOc1ncccc1C(=O)N(C)CC1COc2ccccc2O1 (stereo not given) | -0.9 | -0.4 | -1.4 | 0.3 | 0.3 | -2.4 | . | .
COc1ccc(C(=O)c2[nH]c(N)c(C(=O)NCCc3c[nH]c4ccccc34)c2-c2ccc(Cl)c(F)c2)cc1 | 1.9 | 0.0 | -0.7 | -3.3 | . | -0.7 | . | .
CO/C(N)=C(\C#N)N=Cc1ccccc1Cl | 1.4 | 1.9 | 0.8 | 7.6 | 1.1 | 13.9* | 3.5 | 0.1
COc1ccc(NC(=O)c2cc3ccccc3[nH]2)cc1 | 2.2 | 2.3 | 0.3 | 2.5 | 6.1* | 17.0* | 12.8* | 0.7
NC(=O)CSc1nnc(CNc2ccc(F)cc2)n1CC1CCCO1 (stereo not given) | -1.0 | -0.5 | -0.3 | -2.2 | -0.7 | 1.3 | . | .
CCOC(=O)C(Cc1ccc(O)c([N+](=O)[O-])c1)N1C(=O)c2ccccc2C1=O (stereo not given) | 1.3 | -1.5 | -1.2 | -1.1 | -0.1 | -1.2 | . | .
O=C(Nc1ccccc1)c1ccc(-c2ccccc2Cl)o1 | 4.6 | 2.7 | 0.1 | 4.4 | 3.7 | 13.2* | 13.0* | 0.4
